Our source for the inhibition values is PubChem BioAssay AID651598 (Sanford-Burnham Center for Chemical Genomics, 2012).

Structures are written as SMILES. Where “and” joins values, the source holds several entries; their conditions need not be identical. Identical values can stand only once.

The target of the assay is C-X-C chemokine receptor type 6 (Homo sapiens) (UniProt O00574). Nature of the assay: apelin receptor (APJ) antagonists, SAR follow-up, counter-screen for CXCR6 antagonist project, cell-based, beta-arrestin, DiscoveRx, panel, CHO-K1 (AID 651598). The following applies: CHO-K1 PathHunter beta-arrestin luminescence, antagonist mode; run 1, at 80 µM (top of the series). For orientation: Counterscreens check selectivity or assay interference.
C-X-C chemokine receptor type 6 (Homo sapiens), sequence (O00574 whole entry, looked up): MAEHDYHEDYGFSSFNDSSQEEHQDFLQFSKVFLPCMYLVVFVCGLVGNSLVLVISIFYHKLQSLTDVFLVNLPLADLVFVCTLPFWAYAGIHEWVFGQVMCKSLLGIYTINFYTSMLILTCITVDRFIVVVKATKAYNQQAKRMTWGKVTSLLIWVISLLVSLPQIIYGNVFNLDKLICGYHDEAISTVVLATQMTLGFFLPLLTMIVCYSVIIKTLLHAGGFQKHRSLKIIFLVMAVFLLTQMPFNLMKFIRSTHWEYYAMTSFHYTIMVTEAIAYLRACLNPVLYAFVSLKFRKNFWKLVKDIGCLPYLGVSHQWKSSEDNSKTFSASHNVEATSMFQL
Usually inhibition stands for the relative decrease from the control value, in per cent. A low value points to a response near the control. Turning to `COc1cc(C(=O)NC2CC3CCC(C2)N3CC(=O)Nc2ccccc2)cc(OC)c1OC` (stereo not drawn), the inhibition was 59.5% and 13.9%.

Compound `COc1cc(C(=O)NC2CCN(CC(=O)Nc3ccccc3)CC2)cc(OC)c1OC` came in with an inhibition of 4.26%. For the compound `COc1cc(C(=O)NC2CC3CCCC(C2)N3CC(=O)Nc2ccccc2)cc(OC)c1OC` (stereo not drawn), the inhibition was 89.3% and 49.6% and 26.4%.
